In the supplement of paper PMC8975748:
Structures can show the parent of a compound that is named as a salt.

The molecules below were run on Saccharomyces cerevisiae BY4741 SeMeCo community (assay: z-score of subpopulation abundance vs DMSO median, subpopulation auxotrophic for U; higher = larger share of this subpopulation than in DMSO controls). Conditions: 10 µM; 24 h; SM minimal medium; subpopulation (auxotrophy): U.
Summary of the method: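 Cells of a Saccharomyces cerevisiae BY4741 community, carrying four plasmids that each restored one auxotrophy and encoded a distinct fluorescent protein, were pre-grown overnight to OD600 1.0 and diluted to 0.3. A 70 µl volume was added to 384-well plates acoustically predosed with library drugs (10 µM final) and grown 24 h in minimal SM medium. After paraformaldehyde fixation, automated confocal microscopy was used, with single-auxotroph fluorescent strains for thresholds and autofluorescence correction. The abundance of each subpopulation was scored as a z-score against the vehicle-well median.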
In the case of `COc1cc(O)c(C(=O)Nc2nc(C(=O)NCCN(C(C)C)C(C)C)cs2)cc1OC` [Acotiamide hydrochloride], the “z-score of subpopulation abundance” value is reported as 0.89. In the case of `Cc1onc(-c2c(F)cccc2Cl)c1C(=O)N[C@@H]1C(=O)N2[C@@H]1SC(C)(C)[C@@H]2C(=O)O` [Flucloxacillin sodium], the “z-score of subpopulation abundance” value is reported as 0.55. For `OC(CCCN1CCCCC1)(c1ccccc1)c1ccccc1` [Diphenidol HCl], the “z-score of subpopulation abundance” value was 0.63. `Cc1ccccc1OCC(O)CO` (stereo unspecified) [Mephenesin] was tested, and the “z-score of subpopulation abundance” value was -0.22. In the case of `CC(C)c1c(C(=O)Nc2ccccc2)c(-c2ccccc2)c(-c2ccc(F)cc2)n1CC[C@@H](O)C[C@@H](O)CC(=O)O` [Atorvastatin Calcium], the “z-score of subpopulation abundance” value is reported as 0.01. With `C[C@@H](O)[C@H]1C(=O)N2C(C(=O)[O-])=C(SC3Cn4cnc[n+]4C3)[C@H](C)[C@H]12` (stereo partly specified) [Biapenem] the “z-score of subpopulation abundance” value was -0.12. `CO/N=C(\C(=O)N[C@@H]1C(=O)N2C(C(=O)OC(C)OC(C)=O)=C(COC(N)=O)CS[C@H]12)c1ccco1` (stereo partly specified) [Cefuroxime axetil] was tested, and the “z-score of subpopulation abundance” value was 1.94. In the case of `CC1(C)CC[C@]2(C(=O)O)CC[C@]3(C)C(=CC[C@@H]4[C@@]5(C)CC[C@H](O)C(C)(C)[C@@H]5CC[C@]43C)[C@@H]2C1` [Oleanolic Acid], the “z-score of subpopulation abundance” value is reported as -0.6. For `CCOC(=O)C1=C(C)NC(C)=C(C(=O)OC)C1c1cccc(Cl)c1Cl` (stereo unspecified) [Felodipine], the “z-score of subpopulation abundance” value was -6.72. In the case of `Cc1nnc(SCC2=C(C(=O)O)N3C(=O)[C@@H](NC(=O)Cn4cc(Cl)c(=O)c(Cl)c4)[C@H]3SC2)s1` [Cefazedone], the “z-score of subpopulation abundance” value is reported as -0.01. For `O=c1cc(-c2ccc(O)c(O)c2)oc2cc(O)cc(O)c12` [Luteolin], the “z-score of subpopulation abundance” value was 0.21.
